Assay results: PubChem BioAssay (NCATS)
Results filed as inconclusive are left out. Unmarked numbers belong to inactive results. Active and inactive are the calls of the source. Calls come from the whole dose curve; as a rule, active = well fitted inhibition curve with a large enough effect; inconclusive = small, poorly fitted or top-dose-only effect; inactive = flat fitted curve, though single readings scatter.

molecular target: Aldehyde dehydrogenase, mitochondrial (Homo sapiens) (UniProt P05091); assay: qHTS for Inhibitors of the Aldehyde Dehydrogenase Family (ALDH2) Primary screen (AID 2061308); details: ALDH2 enzyme inhibition qHTS, 1536-well; series mostly up to 56 µM; activity change, negative = inhibition: at the top concentration;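 note: plate controls were vehicle for no effect and reference inhibitor for full effect; nearly all actives have a fitted effect of over 55% in size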

Row | SMILES | activity change, negative = inhibition | Potency
1 | Cc1nnc(-c2cnn(C)c2)n1CCCn1ccnc1 | -1.64% | 
2 | COc1ccccc1S(=O)(=O)Nc1cnccc1C(=O)Nc1nc(-c2ccccc2)cs1 | -11.6% | 
3 | Clc1ccc(-c2nc3ccccc3s2)cc1 | 5.11% | 
4 | COc1cccc(C(=O)Nc2ccc([S+](=O)([O-])Nc3nccs3)cc2)c1O | 3.66% | 
5 | C=C1C(=O)O[C@@H]2C[C@@]3(C)CCCC(=C)[C@]3(O)C[C@H]12 | 12.1% | 
6 | O=C([C@H](Cc1ccc(O[S+](=O)([O-])c2cccc3cccnc23)cc1)N[S+](=O)([O-])c1cccnc1)N1CCN(c2ccccc2)CC1 | -7.67% | 
7 | Nc1cccc(S(=O)(=O)Nc2cnccc2C(=O)Nc2nc(-c3ccccc3)cs2)c1 | -4.23% | 
8 | COc1cccc(-c2ccc3ncnc(NCc4cccs4)c3c2)c1 | -0.88% | 
9 | Cc1ccc(NS(=O)(=O)c2ccc(N3CCCC3=O)cc2)cc1C | -2.56% | 
10 | O=[S+]([O-])(c1ccc2c(c1)OCCO2)N1CCN([S+](=O)([O-])c2ccccc2Br)CC1 | 6.06% | 
11 | C=CCNc1oc(-c2cccc(Cl)c2)nc1C#N | -1.44% | 
12 | O=S(=O)(c1ccc2c(c1)OCCO2)N1CCN(S(=O)(=O)c2cc(F)c(Br)cc2F)CC1 | 3.93% | 
13 | OCc1ccc(-c2ccc3ncnc(NCc4ncc[nH]4)c3c2)o1 | -12.9% | 
14 | CCCn1c(-c2ccc(F)cc2)nc2c(NCCN3CCCCC3)nc(C)nc21 | 6.57% | 
15 | COc1cccc(S(=O)(=O)N2CCN(S(=O)(=O)c3ccc4c(c3)OCCO4)CC2)c1 | 10.7% | 
16 | Cc1cc2c(s1)c1cnn(Cc3cc(F)c(F)c(F)c3)c(=O)c1n2C | 4.02% | 
17 | CCCN1CCN(c2cccc(Nc3nn4c(=O)c5ccccc5nc4s3)c2)CC1 |  | inactive
18 | Fc1cccc(CSc2nc3ncc(Br)cc3[nH]2)c1 | 0.569% | 
19 | C=C1CCC2C(C)(C(=O)OC)CCCC2(C)C1CCC1=CCOC1=O (stereo not given) | 13% | 
20 | Cc1ccc(S(=O)(=O)Nc2ccc(F)cc2C(=O)Nc2nc(-c3ccccc3)cs2)cc1 | -12.1% | 

Row | SMILES | activity change, negative = inhibition | Potency
21 | CNc1nc(-c2cccc3ccccc23)ccc1C#N | 10.7% | 
22 | Nc1nc(Nc2cc(F)cc(F)c2)nc(NC2CCCC2)n1 | 4.93% | 
23 | Cc1cccc(-n2cnc3cc(C(=O)N4CCCC4)ccc32)c1 | -1.54% | 
24 | O=C(CCc1ccccc1)Nc1cccc([S+](=O)([O-])Nc2ccccc2F)c1 | -6.42% | 
25 | COCCN1C(=O)c2ccccc2NC1c1ccc(OC)c(COc2c(C)cc(NC(C)=O)cc2C)c1 (stereo not given) | 6.48% | 
26 | O=C(O)c1ccc(-c2noc(-c3ccccc3C(F)(F)F)n2)cc1 | 4.99% | 
27 | Cc1ccnc(NC(=S)N2CC3CN(c4ccc(Cl)cc4C(F)(F)F)CC3C2)c1 (stereo not given) | -2.69% | 
28 | N#Cc1cccc(-c2ccc(CNc3nc(-c4ccccc4C(F)(F)F)nc4ccccc34)cc2)c1 | 9.27% | 
29 | CNc1oc(-c2cccc3c2OC(F)(F)O3)nc1C#N | 12.1% | 
30 | COc1ccc(NC(=O)c2cccnc2C)cc1S(=O)(=O)Nc1ccc(Br)cc1 | 20% | 
31 | CC(C)Oc1ccc(C(=O)Nc2ccc(-c3nc4ccccc4[nH]3)cc2)cc1 | -1.46% | 
32 | CCCCN(C)C(=O)Cn1nc(-c2cccc(C)c2)ccc1=O | 17.6% | 
33 | COc1ccccc1-c1nc(NCc2ccc(-c3cccnc3)cc2)c2ccccc2n1 | 44.7% | 
34 | Cn1nnnc1Sc1ncnc2scc(-c3ccccc3F)c12 | 9.21% | 
35 | O=C1CCCC2=C1C(c1[nH]ncc1Cl)N=C(Nc1nc3cc(F)ccc3o1)N2 (stereo not given) | 1.07% | 
36 | O=C(OCC#CCSc1nnc(-c2cccc3ccccc23)o1)c1cccc(C(F)(F)F)c1 | -10.2% | 
37 | COc1ccccc1NS(=O)(=O)c1ccc2c(c1)CCC(=O)N2 | -16.9% | 
38 | O=C(Nc1ccc(O)c2ncccc12)c1ccccc1F | 1.88% | 
39 | COc1cc2c(s1)c1cnn(Cc3ccccc3F)c(=O)c1n2C | -4.63% | 
40 | O=C(Nc1nc(-c2ccccc2)cs1)c1ccncc1NS(=O)(=O)c1ccc(N2CCCC2=O)cc1 | 4.64% | 
